Data published in PubChem BioAssay AID602410 (Johns Hopkins Ion Channel Center, 2012).
Among all 340,000 compounds or so, about 2,800 (0.82%) were called active.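 How the source made its calls: active means B-score under library mean minus 4 SD, starting fluorescence ratio at most library mean plus 5 SD; inactive means the rest.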 The list comes from a sample in which actives are over-represented; it also holds similar structures and randomly drawn compounds.

These molecules were tested against Potassium channel subfamily K member 3 (Homo sapiens) (UniProt O14649) (assay: human KCNK3 channel inhibitors, primary screen, CHO cells, FluxOR thallium flux, B-score (AID 602410;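 on B-score: more negative B-score means stronger inhibition of thallium flux through KCNK3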)). Conditions: FluxOR fluorescence, at 10 µM; hits give low values.
Chain of Potassium channel subfamily K member 3 (Homo sapiens) (O14649 whole entry, looked up): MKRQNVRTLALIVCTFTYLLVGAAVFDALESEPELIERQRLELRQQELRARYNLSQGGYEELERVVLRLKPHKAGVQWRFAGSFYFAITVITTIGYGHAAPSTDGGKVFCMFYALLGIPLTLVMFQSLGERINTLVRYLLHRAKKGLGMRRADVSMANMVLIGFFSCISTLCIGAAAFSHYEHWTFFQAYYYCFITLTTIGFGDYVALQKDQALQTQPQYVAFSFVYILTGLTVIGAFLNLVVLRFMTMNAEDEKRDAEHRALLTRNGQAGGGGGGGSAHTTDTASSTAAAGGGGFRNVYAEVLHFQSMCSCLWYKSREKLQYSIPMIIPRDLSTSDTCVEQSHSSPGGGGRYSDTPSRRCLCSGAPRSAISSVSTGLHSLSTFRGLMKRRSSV

| SMILES | B-score |
| --- | --- |
| CC(=O)Nc1cccc(OCC(=O)/C=C2\N(C)c3ccccc3C2(C)C)c1 | -8.91 (active) |
| COc1ccc(N2CCN(CCNC(=O)Nc3cc(Cl)ccc3Cl)CC2)cc1 | inactive |
| CCOc1ccc(OCC)c(NC(=O)C2CCN(S(=O)(=O)c3c(C)noc3C)CC2)c1 | inactive |
| Cc1ccc(S(=O)(=O)NCc2cn3ccsc3n2)c(C)c1 | -20.8 (active) |
| COC(c1ccccc1)c1nnc(CCC(=O)N2CCN(CCOc3ccccc3)CC2)o1 (stereo unspecified) | inactive |
| COc1ccccc1NC(=O)CN(c1ccccc1OC)S(=O)(=O)c1ccccc1 | inactive |
| CCOC(=O)c1cccc(NC(=O)C2CCN(c3ncnc4c3nc3n4CCCCC3)CC2)c1 | inactive |
| COC(=O)C1=C(C(=O)OC)C(c2cc([N+](=O)[O-])ccc2O)c2sc(=O)[nH]c2S1 (stereo unspecified) | inactive |
| NS(=O)(=O)c1ccc(CCNC(=O)COC(=O)COc2cccc(C(F)(F)F)c2)cc1 | inactive |
| Cc1nc(N2CCN(c3ccccn3)CC2)c2c(C)c(C(=O)Nc3ccc(F)cc3)sc2n1 | -13 (active) |
| COc1ccccc1N1CCN(/N=C\C(Br)=C\c2ccccc2)CC1 | -9.41 (active) |
| CN(CC(=O)Nc1ccc(S(=O)(=O)N2CCCC2)cc1)Cc1ccc(Cl)c(Cl)c1 | inactive |
| O=S(=O)(Cc1noc(-c2ccc(OC(F)(F)F)cc2)n1)c1ccc(F)cc1 | inactive |
| O=C(N/N=C/c1ccoc1)c1ccc(Cl)cc1Cl | inactive |
| COc1ccc(NC(=O)c2sccc2SCC#N)cc1 | inactive |
| CCOc1ccc(C(CC(=O)O)NC(=O)C23CC4CC(CC(C4)C2)C3)cc1OC (stereo unspecified) | inactive |
| COc1ccc(C(c2nnnn2C2CCCCC2)N2CCN(c3ccccc3F)CC2)cc1 (stereo unspecified) | inactive |
| COc1cc(NC(=O)c2ccccc2NS(=O)(=O)c2ccc(Cl)s2)cc(OC)c1 | -9.84 (active) |
| Cc1ccc(NC(=O)COC(=O)CNC(=O)c2ccc(Cl)cc2Cl)cc1S(=O)(=O)N1CCOCC1 | -10.7 (active) |
| CC(C)[C@H](NC(=O)Nc1ccc(S(N)(=O)=O)cc1)C(=O)O | inactive |
| CCOc1ccccc1NC(=O)c1cc(S(=O)(=O)N2CCC3(CC2)OCCO3)ccc1F | inactive |
| Nc1nnc2c(C(F)(F)F)nc3ccccc3n12 | inactive |

| SMILES | B-score |
| --- | --- |
| COc1ccc(N(CC(=O)Nc2cc(OC)ccc2OC)S(=O)(=O)c2c(C)noc2C)cc1 | inactive |
| CC(C)(C)n1nnnc1C(c1cccs1)N(Cc1cccnc1)CC1CCCO1 (stereo unspecified) | inactive |
| COc1ccc(CCNC(=O)c2ccccc2OCc2ccccc2)cc1 | inactive |
| Cc1cccc(C(=O)Nc2ccccc2N2CCN(c3ccc(F)cc3)CC2)c1 | -12.2 (active) |
| CCOC(=O)Cc1csc(NC(=O)CSc2nnc(-c3cccnc3)n2Cc2ccco2)n1 | inactive |
| CCc1cc(-c2n[nH]c(=S)n2CC(C)C)cs1 | inactive |
| Cc1occc(=O)c1OCc1ccc(F)cc1 | inactive |
| O=C(Nn1c(SCc2ccc([N+](=O)[O-])cc2)nc2ccccc2c1=O)c1ccc(F)cc1 | -9.24 (active) |
| Cc1nc(NC(CC(C)C)C(=O)O)c2nc(C)oc2n1 (stereo unspecified) | inactive |
| CCC1CCCCN1C(=O)Nc1cccc(NC(=O)N2CCCCC2CC)c1 (stereo unspecified) | -10.6 (active) |
| Cc1cc(C)c(NC(=O)C[N+](C)(C)CC(O)COc2cccc3ccccc23)c(C)c1 (stereo unspecified) | inactive |
| O=C(NN=C1CCC(=NNC(=O)c2cccnc2)CC1)c1cccnc1 | inactive |
| O=C(O)/C=C\C(=O)Nc1ccc(OCc2ccccc2)cc1 | inactive |
| Cc1ccc(C(=O)Nc2ccc3c(c2)OCCO3)cc1S(=O)(=O)N1CCOCC1 | inactive |
| CC(=O)NCCC(=O)Nc1cc(S(=O)(=O)N2CCCCC2)ccc1Oc1cccc(C)c1 | inactive |
| COc1cc(C)c(Cl)cc1S(=O)(=O)n1ccnc1 | inactive |
| CC(C)N(Cc1ccccc1)C(=O)COC(=O)c1cnccn1 | inactive |
| O=C(NCCCN1CCOCC1)c1ccc2c(c1)N(Cc1cccc(F)c1)C(=O)c1ccccc1S2 | inactive |
| O=[N+]([O-])c1cccc(C=NN=Cc2ccccc2O)c1 | inactive |
| NS(=O)(=O)c1ccc(NC(=O)/C=C/c2ccccc2Cl)cc1 | inactive |
| CSc1cccc(NC(=S)N(C(C)C)C(C)c2ccccn2)c1 (stereo unspecified) | -10.1 (active) |
| CCOc1ccc(CN(Cc2ccco2)C(c2cccs2)c2nnnn2C(C)(C)C)cc1 (stereo unspecified) | -10.5 (active) |

| SMILES | B-score |
| --- | --- |
| CCC(C)(C)n1nnnc1C(c1cccs1)N1CCN(c2nc3ccccc3s2)CC1 (stereo unspecified) | -9.57 (active) |
| CC1=C[C@H]2Cc3cc(C)cc(C)c3S(=O)(=O)[C@@H]2C=C1 | inactive |
| COc1cccc2cc(C(C)N(CCCN3CCOCC3)C(=O)Nc3ccc(Cl)cc3)oc12 (stereo unspecified) | -10.2 (active) |
| CC(=O)Nc1ccccc1OC(C)C(=O)N1CCC(C)CC1 (stereo unspecified) | inactive |
| CS(=O)(=O)N(CC(=O)N1CCc2ccccc2C1)c1ccc(Br)cc1 | inactive |
| CCCCCOc1ccc(/C=C/C(=O)NCCc2nc3ccccc3[nH]2)cc1OC | inactive |
| O=C(Nc1ccccc1N1CCOCC1)c1ccncc1 | inactive |
| CCOc1ccc(N(CC(=O)OC)S(=O)(=O)c2c(C)noc2C)cc1 | inactive |
| O=C(C1CC(=O)N(c2ccc(Br)cc2)C1)N1CCCC1 (stereo unspecified) | inactive |
| COc1ccccc1N(CC(=O)N1CCCCC1)S(=O)(=O)c1ccccc1 | inactive |
| CC(C)N(Cc1nc(-c2ccc3c(c2)OCO3)no1)CC1CCC(=O)N1 (stereo unspecified) | inactive |
| O=C(Oc1ccccc1C(=S)N1CCCCC1)c1cc([N+](=O)[O-])cc([N+](=O)[O-])c1 | inactive |
| O=S(=O)(NC1CCCCC1N1CCN(c2ccccc2F)CC1)c1ccccc1 (stereo unspecified) | -9.12 (active) |
| N#Cc1c(NC(=O)CCCN2C(=O)c3ccccc3C2=O)oc(-c2ccccc2)c1-c1ccccc1 | inactive |
| Cc1ccc2nc(NC(=O)C3CSC4(C)CCC(=O)N34)sc2c1 (stereo unspecified) | inactive |
| COc1ccc(Oc2cn[nH]c2-c2ccc(OC)cc2O)cc1 | inactive |
| COc1cccc(COC(=O)C2CCN(S(=O)(=O)c3ccc(Cl)cc3)CC2)c1OC | inactive |
| COCCn1c(=O)[nH]c2cc(C(=O)NCc3cccnc3)ccc2c1=O | inactive |
| Cc1ccc(C(=O)NNC(=O)CSc2nnc3ccccn23)cc1 | inactive |
| CC(=O)N1c2ccc(S(=O)(=O)N3CCC(C(=O)N4CCN(c5ccccc5)CC4)CC3)cc2CC1C (stereo unspecified) | inactive |
| O=C(Cn1nc(CNc2ccc(Cl)cc2)[n+]2c1CCCCC2)c1ccc(Cl)cc1 | inactive |
| c1n[nH]c(NCc2ccc3c(c2)OCO3)n1 | inactive |

| SMILES | B-score |
| --- | --- |
| CC(=O)c1ccccc1OCc1ccc(C(=O)c2ccccc2)cc1 | -15.7 (active) |
| C[n+]1ccccc1C1CCCC/C1=N\Nc1ccc([N+](=O)[O-])cc1[N+](=O)[O-] (stereo unspecified) | inactive |
| O=C(O)C(CCc1ccccn1)c1ccccc1 (stereo unspecified) | inactive |
| COc1ccc(C(C(=O)NC(C)(C)C)N(C(=O)Cn2nnc3ccccc32)c2ccc(C(C)=O)cc2)cc1O (stereo unspecified) | inactive |
| O=C(c1c(F)cccc1Cl)N1CCN(S(=O)(=O)c2ccc3c(c2)OCCCO3)CC1 | inactive |
| S=C(NCCc1ccccc1)N1CCn2cccc2C1c1ccncc1 (stereo unspecified) | inactive |
| COc1ccc(OCCNS(=O)(=O)Cc2ccccc2)cc1 | inactive |
| Cc1nc(=O)c(-c2ccccc2)c(C)n1-c1ccc(Br)cc1 | inactive |
| CCN(CC(=O)NCc1ccc(F)cc1)S(=O)(=O)c1ccc(Cl)s1 | inactive |
| COc1ccc(OC)c(C(c2nnnn2C(C)(C)C)N2CCc3ccccc3C2)c1 (stereo unspecified) | inactive |
| COc1ccc(NC(=O)c2sc3nc(C)nc(N4CCN(c5ccccn5)CC4)c3c2C)c(OC)c1 | inactive |
| O=S(=O)(c1cccs1)N1CCN(CCOc2ccccc2)CC1 | inactive |
| COc1ccccc1C(=O)Nc1ccccc1C(=O)Nc1ccccc1 | inactive |
| COc1ccc(C(=O)CSc2nnnn2C)c(OC)c1 | inactive |
| CCc1ccc(N2CC(C(=O)N3CCCCCC3)CC2=O)cc1 (stereo unspecified) | inactive |
| COc1ccc(NC(=O)CN(C)C(=O)/C=C/c2cn(Cc3ccccc3)nc2-c2cccnc2)cc1 | inactive |
| CN1CCc2ccccc2C1Cc1ccccc1NC(=O)c1sc2ccccc2c1Cl (stereo unspecified) | -9.31 (active) |
| CC(C)(CCl)C(=O)Nc1ccc(Sc2ccc(F)cc2)cc1 | -12 (active) |
| CC(C)CCNC(=O)CN(C(=O)Cn1nnc(-c2ccc(F)cc2)n1)C1CCCC1 | inactive |
| COc1ccccc1NC(=O)CCC(=O)N1CC(C)Oc2ccc(C)cc21 (stereo unspecified) | inactive |
| Cc1ccc(NC(=O)Nc2cc(-c3ccccc3)nn2C)cc1Cl | inactive |
| O=C(CSc1ccccc1)Nc1cc(Cl)ccc1Oc1ccccc1 | inactive |

| SMILES | B-score |
| --- | --- |
| Cc1c(NS(=O)(=O)c2ccc(NC3CCCC3)c([N+](=O)[O-])c2)c(=O)n(-c2ccccc2)n1C | inactive |
| CC(=O)N1CCCc2cc(S(=O)(=O)CCC(=O)N3CCN(c4ccccc4)CC3)ccc21 | inactive |
| CC1CCc2sc(C(=O)NCC(c3ccco3)N3CCCCC3)cc2C1 (stereo unspecified) | inactive |
| Cc1nc2nc[nH]n2c(=O)c1NC(=O)c1cccc(OCC(C)C)c1 | inactive |
| Cc1[nH]c(C)c(S(=O)(=O)N2CCN(c3cccc(C(F)(F)F)c3)CC2)c1C(=O)N1CCCC1 | inactive |
| Cc1cccc(C(=O)NC(=S)N2CCN(c3ccc([N+](=O)[O-])cc3)CC2)c1 | inactive |
| COc1ccc(S(=O)(=O)NCCCCOc2ccc(Cl)cc2)cc1 | -9.65 (active) |
| CCOc1ccc(C2c3[nH]c4ccccc4c3CCN2Cc2cn(CC)nc2C)cc1 (stereo unspecified) | inactive |
| CCOc1ccc(S(=O)(=O)N(CC(=O)NCC(F)(F)F)Cc2ccco2)cc1 | inactive |
| COc1ccccc1N1CCN(c2nc(C)cc(=O)[nH]2)CC1 | inactive |
| COc1ccc(-n2c(O)c(C=NCC(c3ccco3)N3CCCC3)c3ccccc3c2=O)cc1OC (stereo unspecified) | inactive |
| Cc1nc(N2CCC(C)CC2)c2c(C)c(C(=O)Nc3cc(F)ccc3C)sc2n1 | inactive |
| CCN(CC)CCN(C(=O)c1cc(Cl)sc1Cl)c1nc2cc3c(cc2s1)OCO3 | -8.98 (active) |
| Cc1cc(C=O)c(C)n1-c1ccc(NC2CCCCC2)c([N+](=O)[O-])c1 | -13.4 (active) |
| CCOc1ccc(-c2nc(N)ncc2-c2ccccc2OC)c(O)c1 | inactive |
| O=C(O)Cc1csc(NC(=O)CSc2nnnn2-c2ccc(O)cc2)n1 | inactive |
| COC(=O)c1ccc(COC(=O)C2CCN(S(=O)(=O)c3c(Cl)cccc3Cl)CC2)o1 | -10.8 (active) |
| Cc1ccccc1NC(=O)CSc1nc2ccc(Nc3nc(N4CCOCC4)nc(N4CCOCC4)n3)cc2s1 | inactive |
